FLuc counter – counter-screen for miR-21 project: firefly luciferase inhibitors or activators | P08659 | 360,000 compounds, 6.9% hits | AID 588342 | purified FLuc, Km substrates, luminescence inhibition | Potency, µM (series often up to 57.5 µM), for inactives: at the highest dose activity change, negative = inhibition, hits mostly inhibitors;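 further: plate controls were vehicle for no effect and reference inhibitor for full effect; nearly all actives have a fitted effect of over 55% in size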
Target sequence (P08659 whole entry, looked up): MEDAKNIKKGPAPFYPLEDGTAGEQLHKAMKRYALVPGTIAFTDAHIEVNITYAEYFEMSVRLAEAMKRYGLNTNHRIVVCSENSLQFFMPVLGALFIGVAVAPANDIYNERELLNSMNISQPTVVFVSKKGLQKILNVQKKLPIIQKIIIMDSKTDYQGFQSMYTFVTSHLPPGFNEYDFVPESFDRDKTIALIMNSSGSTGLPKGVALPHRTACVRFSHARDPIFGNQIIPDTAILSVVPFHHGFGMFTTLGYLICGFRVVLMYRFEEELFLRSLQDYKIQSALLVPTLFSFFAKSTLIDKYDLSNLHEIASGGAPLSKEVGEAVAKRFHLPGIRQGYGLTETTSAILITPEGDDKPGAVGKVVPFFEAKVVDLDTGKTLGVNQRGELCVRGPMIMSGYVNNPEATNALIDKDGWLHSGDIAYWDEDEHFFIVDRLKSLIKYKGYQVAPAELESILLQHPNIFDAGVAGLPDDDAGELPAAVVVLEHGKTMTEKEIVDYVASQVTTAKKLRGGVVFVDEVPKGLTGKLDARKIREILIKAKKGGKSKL
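Purified P. pyralis luciferase (10nM final) with 10uM D-luciferin and 10uM ATP (Km levels) in 50mM Tris acetate pH 7.5, 10mM Mg acetate, 0.01% Tween-20, 0.05% BSA; qHTS 6-point titration, ~60 µM downward; luminescence read.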
ELG1 genotox – genotoxicity induction in ELG1-luciferase HEK293T cells; HEK293T ELG1-luciferase reporter, luminescence, 16 h; Potency, µM (series often up to 46 µM), inactives show at the top dose activity change, positive = activation, actives largely listed as activators; 330,000 compounds, 1.3% hits; AID 504466; further: % of control where 0% means no effect; nearly all actives have a fitted effect of over 60% in size
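After overnight (16 hr) compound treatment at 37 °C, ELG1-luciferase HEK293T cells were lysed with ONE-Glo; luminescence quantified 30 min later at room temperature.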
Rab9 promoter act – Rab9 promoter activation; Potency, µM (highest dose often 9.22 µM), for the others: at the highest dose activation, negative = inhibition, most hits filed as activators; Huh7 Rab9 promoter-luciferase reporter, luminescence, 24 h; 320,000 compounds, 2.8% hits; further: % of control where 0% means no effect; nearly all actives have a fitted effect of over 60% in size
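Luminescence from Amplite-detected luciferase (10 minutes, ambient) reports Rab9 promoter activation. Before that, stable Rab9-luciferase Huh7 cells (1500/well, reduced-serum OP-MEM I plus 10% FBS) were exposed to compound for 24 hours at 37C.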
NPC1 prom act – activators of NPC1 promoter; 320,000 compounds, 2.4% hits; Potency, µM (top dose mostly 9.22 µM), without a hit: at the top dose activation, usual class: activators; AID 485313; Huh7 NPC1 promoter luciferase reporter, 24 h; further: % of control where 0% means no effect; nearly all actives have a fitted effect of over 60% in size
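Cells: Huh7 expressing luciferase under the NPC1 promoter, 1500/well. Seeded 2 h, compound added, incubated 24 h at 37 °C. Luciferase reagent, 10 min ambient, then luminescence.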
KinaseGlo FLuc – counter-screen: inhibitors of Kinase-Glo firefly luciferase | Kinase-Glo luciferase, ATP luminescence, 8 min | Q27757 | 200,000 compounds, 0.28% hits | Potency, µM (series often up to 38.3 µM), inactives show top-dose activity change, negative = inhibition, usual class: inhibitors; further: on the % scale 0 is the no-effect control and ±100 the full control effect; nearly all actives have a fitted effect of over 60% in size
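Kinase-Glo luciferase light output from ATP and luciferin was measured with 10 uM ATP, within the enzyme's linear range. Buffer: 50 mM imidazole pH 7.2, 50 mM KCl, 7 mM MgCl2, 0.01% Tween 20, 0.05% BSA; luminescence read after 8 min at ambient temperature.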
SMN2 splice enh – enhancers of SMN2 splice variant expression | HEK293 SMN2-luciferase splicing reporter, luminescence, 30-36 h | Potency, µM (titrated, usually from 46.1 µM), inactives show at the highest dose activity change, positive = activation, usual class: activators | 210,000 compounds, 2.8% hits | AID 1458; further: % of control where 0% means no effect; nearly all actives have a fitted effect of over 55% in size
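qHTS luciferase splicing reporter: luminescence rises when SMN2 exon 7 is included in transfected HEK293 cells. Compound exposure lasted 30-36 h at 37C, with 4.5 mM final sodium butyrate as control, followed by a ONE-Glo read.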
Numbers without * were called inactive; u = inconclusive; x = no result given; [ ] = another dose, or the depositor's remark. Most compounds without a hit are left out; they make up all but 7.3% or so of the library. The call rests on the fitted dose curve; in most records, active means well fitted curve in the direction sought with a large enough effect; inconclusive means small, poorly fitted or top-dose-only effect, or another doubt; inactive means no such curve, though single readings can be large; an effect the other way counts as inactive or inconclusive. Potency means the concentration at half of the fitted maximal effect.

SMILES	FLuc counter	ELG1 genotox	Rab9 promoter act	NPC1 prom act	KinaseGlo FLuc	SMN2 splice enh
O=C(NCCc1ccc(Cl)cc1)c1ccc2c(c1)N(Cc1ccccc1)C(=O)CS2	-3%	x	x	x	x	x
O=C(NCCCn1ccnc1)c1cc(-c2ccc(Cl)cc2)nc2ccccc12	24µM*	-13%	-5%	0%	-1%	1%
CC(C)c1ccc(NC(=O)COc2ccc(C3SCCS3)cc2)cc1	-3%	0%	-1%	1%	x	x
COc1cc(C)c(NC(=S)Nc2ccc(C)c(Cl)c2)cc1OC	5%	-1%	0%	-2%	1%	-13%
COc1cc(C=O)ccc1OCCCOc1ccccc1C(=O)O	1.9µM*	-3%	u	u	-5%	14%
Cc1cc(C)c(NC(=O)CCn2c(=O)c3cccn3c3cccnc32)c(C)c1	0%	x	x	x	x	x
Cc1noc(NS(=O)(=O)c2ccc(N/C=C\C(=O)c3ccc(Br)cc3)cc2)c1C	27µM*	1%	-10%	3%	1%	x
Cc1nc2cc(-c3cccc(F)c3)nn2c(N2CCN(C(=O)c3ccco3)CC2)c1C	17µM*	u	-1%	4%	8%	13%
Cc1c(C(=O)OCCN2CCCCC2)oc2ccccc12	19µM*	2%	5%	0%	-1%	1%
Nc1ccc2nc(-c3ccccc3)[nH]c2c1	7.6µM*	u	3.2µM*	3.2µM*	u	18µM*
CN(CCC1CCCCO1)C(=O)c1cc(COc2ccc(F)cc2F)on1 (stereo unspecified)	-13%	-2%	5%	6%	x	x
Cc1scc(C(=O)N/N=C/c2ccsc2)c1C	2.1µM*	10µM*	2.8µM*	u	-5%	18µM*
C/C(=N/NC(=O)C(=O)N/N=C(/C)c1ccccc1)c1ccccc1	u	8%	0%	1%	4%	17%
CCCC(=O)C1=C(c2cccc(OC)c2)N(C(=O)CCC)n2c(C)nnc2S1	2%	x	x	x	x	x
O=C(Nc1cccc(F)c1)c1ccccc1	u	9%	u	u	-6%	2%
Clc1ccc(N2CCN(c3cnc4ccccc4n3)CC2)cc1	17µM*	u	u	u	-1%	-9%
O=C(c1cn(-c2ccccc2)nc1-c1ccc(Cl)s1)N1CCOCC1	17µM*	2%	-8%	-2%	8%	13%
CCOC(=O)c1cnc(NCc2ccccc2OC)c2ccccc12	-12%	x	x	x	x	x
O=C(Nc1c(C(=O)N2CCN(c3ccccc3)CC2)oc2ccccc12)c1ccc(Br)o1	-2%	x	x	x	x	x
O=C(CC1CCCC1)Nc1ccc2c(c1)CCC2	13µM*	u	3.5µM*	2.5µM*	-6%	u
Cc1nc2nc(-c3ccccc3)[nH]n2c(=O)c1C	u	u	u	24%	-15%	u
COc1ccccc1Nc1cc(C(=O)NCc2cccs2)c2ccccc2n1	9.5µM*	x	x	x	x	-42%
COc1ccc2cc(-c3[nH]ncc3CN3CCCCO3)ccc2c1	15µM*	12%	u	18%	1%	x
Cc1cnc(C(=O)NCc2ccc(F)cc2)cn1	-1%	2%	9%	1%	x	x
Cc1ccc(-n2c(CCC(=O)O)ccc2-c2cccs2)cc1C	12µM*	2%	-8%	2%	0%	-12%
Fc1ccccc1CSc1nnc(-c2ccccc2)o1	4.8µM*	8.2µM*	3.2µM*	2.5µM*	-3%	35µM*
COc1ccc(-c2nc(SCC(=O)Nc3ccc4c(c3)OCCO4)c(-c3ccc(F)cc3)[nH]2)cc1OC	6.7µM*	x	x	x	x	15%
CCOC(=O)c1c(S(=O)(=O)N2CCCC(C(=O)Nc3cccc(C#N)c3)C2)c(C)n(C)c1C (stereo unspecified)	-10%	x	x	x	x	x
OCc1ccc(-c2ccc(-c3ccc(CO)s3)o2)s1	x	x	x	x	2%[39.9 µM]	x
Cc1ccc2nc(SCC(=O)c3ccc(O)cc3O)[nH]c2c1	8.5µM*	u	3.2µM*	u	x	x

Source: PubChem BioAssay (National Center for Advancing Translational Sciences (NCATS))
